High-throughput results from PubChem BioAssay.
ATXN2 expr inh: reduces ATXN2 reporter expression in HEK-293 cells | HEK-293 ATXN2-luciferase reporter, luminescence, 24 h | Potency, µM (highest dose often 57 µM), actives largely listed as inhibitors | 360,000 compounds, 0.72% hits; further: nearly all actives have a fitted effect of over 55% in size
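qHTS (up to 57 uM final) was run with 24 h compound exposure of reporter cells at 37 °C. Each well was multiplexed: SteadyGlo luminescence measured ATXN2-luciferase expression after a fluorogenic Gly-Phe-AFC viability readout (25 uM final).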
IL-1B inflam inh: inhibitors of inflammasome signaling (IL-1 beta secretion). THP-1 LPS/ATP IL-1B secretion, AlphaLISA, 16 h; active compounds read low. 360,000 compounds, 4.7% hits. AID 743279. activity change, % at 57.5 µM; in the data active means activity change below about -50%; inconclusive means mostly about -30% to -49%
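Secreted IL-1B measured by AlphaLISA bead assay after 16 h compound exposure of THP-1 cells; compounds (final up to 57.5 uM) added 1 h before LPS (250 ng/mL) and ATP (1.25 mM) stimulation; lower signal means less secretion.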
DRD3 agonist: D3 dopamine receptor (human) agonism | P35462 | D3R DiscoveRx beta-arrestin cells, luminescence, 90 min | max activation, % | 410,000 compounds, 0.58% hits | AID 652048; in the data active means max activation above about 30%
Target sequence (P35462 whole entry, looked up): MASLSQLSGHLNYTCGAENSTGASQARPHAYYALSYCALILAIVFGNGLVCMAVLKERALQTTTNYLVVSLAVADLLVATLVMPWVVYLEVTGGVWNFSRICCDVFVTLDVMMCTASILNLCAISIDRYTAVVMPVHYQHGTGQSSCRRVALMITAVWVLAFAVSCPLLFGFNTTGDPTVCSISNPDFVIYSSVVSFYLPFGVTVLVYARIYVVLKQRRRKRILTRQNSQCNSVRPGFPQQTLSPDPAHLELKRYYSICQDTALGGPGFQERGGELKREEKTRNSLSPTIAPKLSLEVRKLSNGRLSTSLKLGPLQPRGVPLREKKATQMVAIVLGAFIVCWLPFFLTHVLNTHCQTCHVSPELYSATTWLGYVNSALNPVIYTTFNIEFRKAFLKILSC
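Cells at 1500/well, incubated overnight, then treated with pinned compounds (dopamine as control) for 90 min at 37 degrees C. DiscoveRx reagent added for 30 - 60 minutes at room temperature; luminescence read.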
S2 tox: viability counter-screen for ATXN expression inhibitors; S2 cells (HEK-293 line with an ATXN2-luciferase reporter) viability, CellTiter-Fluor protease fluorescence, 24 h; Potency, µM (doses to about 56.7 µM), actives largely listed as cytotoxic; 400,000 compounds, 0.49% hits; AID 651635; further: nearly all actives have a fitted effect of over 40% in size
D3 antag: blocks the human D3 dopamine receptor | 360,000 compounds, 2.5% hits | max response, negative = inhibition, % | D3R cells, DiscoveRx beta-arrestin luminescence, antagonist mode; active compounds read low | P35462; in the data active means max response below about -50%; inconclusive means no clear call, values can overlap the other calls
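Cells plated overnight at 1500 cells/well, then exposed to library compounds with dopamine controls for 90 minutes at 37 degrees C. DiscoveRx reagent added for 30–60 minutes at room temperature; luminescence read, quantitative HTS format.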
a7 integrin act: activators of alpha7 integrin expression for muscular dystrophy; alpha7betagal myoblasts, beta-gal FDG fluorescence, 48 h; Potency, µM (titrated, usually from 38.3 µM), usual class: activators; 350,000 compounds, 0.064% hits; AID 624291; further: nearly all actives have a fitted effect of over 60% in size
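Alpha7betagal+/- myoblasts (passage 13) were plated 16-24 hr, then exposed to compounds (1:260 dilution of DMSO stock) for 48 hours at 37C. After MPER lysis, β-galactosidase reporter activity was read as FDG fluorescence (ex 480/em 540) after 30 minutes.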
Each line names hits and unclear results; the compound was inactive in the other large screens; ! = not confirmed by another sample. In the library only some 7% were active in any assay of this set; here they are far more common. Unless noted, the call rests on the fitted dose curve; in most records, active means well fitted curve in the direction sought with a large enough effect; inconclusive means small, poorly fitted or top-dose-only effect, or another doubt; inactive means no such curve, though single readings can be large; an effect the other way counts as inactive or inconclusive.

CCCCOc1ccccc1N1CCN(CCCN2C(=O)C3CCCN3C2=O)CC1 (stereo not given)	D3 antag -87
COc1ccc2nc(NCCO)[nH]c2c1	a7 integrin act inconclusive
CCN(CC(=O)NC(C)C)C(=O)c1ccc(S(=O)(=O)N(C)c2ccccc2OC)cc1	none
COc1ccc(-c2nc3ccc(C)cn3c2CC(C)(C)C)cc1OC	ATXN2 expr inh 28µM (no result: S2 tox, a7 integrin act)
CCn1c(=O)cc(SCC(=O)NCCCN2CCN(c3ccc(F)cc3)CC2)c2ccccc21	D3 antag -67.9
O=C(Oc1ccc(C(=S)N2CCOCC2)cc1)c1ccc([N+](=O)[O-])cc1[N+](=O)[O-]	none
CCOc1c(CNCCCSc2nc(C)cc(C)n2)cccc1OC	none
c1cc(SSc2ccncc2)ccn1	IL-1B inflam inh inconclusive (no result: ATXN2 expr inh)
COc1cccc(NC(=O)COc2coc(CN3CCN(c4ccccc4)CC3)cc2=O)c1	none
COc1ccc(OCCN2CCN(C(=O)c3ccc(OC(F)F)c(OC)c3)CC2)cc1	ATXN2 expr inh inconclusive, DRD3 agonist 123
COC(=O)c1ccc(C)c(NC(=O)CCNC(=O)c2ccc([N+](=O)[O-])cc2)c1	none
COc1ccc(-c2cc(-c3c(O)c(OC)c4occc4c3OC)[nH]n2)cc1OC	IL-1B inflam inh -63.2
O=C(NNC(=O)c1ccc2ccccc2n1)c1ccc(O)cc1	none
Cc1c(C(=O)N2CCN(c3ccc(F)cc3)CC2)sc2nc(-c3ccccc3)cn12	none
CN1C[C@@H]2[C@@H]3C(=O)N(Cc4ccccc4)C(=O)[C@@H]3[C@](Cc3ccccc3)(C1=O)N2C(=O)c1ccc(C(F)(F)F)cc1	S2 tox inconclusive
COc1ccccc1N1CCN(Cc2ccc(O)c3ncccc23)CC1	ATXN2 expr inh 3.5µM, S2 tox inconclusive, D3 antag -105
CCOc1ccc(-c2cn3c(n2)sc2cc(C(=O)NCCCN(CC)CC)ccc23)cc1	ATXN2 expr inh 8.91µM, S2 tox 12.6µM (no result: IL-1B inflam inh, D3 antag, a7 integrin act)
CCn1nc(-c2ccccc2)c(-c2ccccc2)c(C(=O)Nc2ccc(NC(C)=O)cc2)c1=O	none (no result: ATXN2 expr inh, IL-1B inflam inh, S2 tox, D3 antag, a7 integrin act)
COc1ccc(F)cc1C(=O)C1CCCN(Cc2c[nH]c3ccccc23)C1 (stereo not given)	IL-1B inflam inh inconclusive, D3 antag -107
O=[N+]([O-])c1ccc(NC(=S)NCCc2ccc(F)cc2)cc1	ATXN2 expr inh inconclusive, S2 tox inconclusive
CCOc1ccccc1CN1CCCC(C(=O)c2ccc(OC)c(OC)c2)C1 (stereo not given)	ATXN2 expr inh inconclusive, S2 tox inconclusive, D3 antag -51
Cc1cc(-c2ccc(C)c(S(=O)(=O)N(C(C)C)C3CCCCC3)c2)on1	none (no result: ATXN2 expr inh, IL-1B inflam inh, S2 tox, D3 antag, a7 integrin act)
CC(=O)CSc1ccc(S(=O)(=O)N2CCN(C)CC2)cn1	D3 antag inconclusive
C=CC[C@]12CC=CC(=O)[C@@]1(O)O[C@H](c1ccc(OC)c(OC)c1)[C@H]2C	ATXN2 expr inh inconclusive, IL-1B inflam inh -114.5, S2 tox inconclusive, D3 antag inconclusive
CCN1CCN(CCCNC(=O)c2ccc3c(c2)NC(=O)c2ccccc2S3)CC1	none
O=S(=O)(Nc1ccc(N2CCCCC2)cc1)c1ccccc1	none
O=C(Nc1cccc2ncccc12)c1ccc([N+](=O)[O-])o1	IL-1B inflam inh -93.5
CN(C)CC(=O)Nc1cc(C(F)(F)F)ccc1Cl	D3 antag -58
Cc1ccc(F)cc1NC(=O)CCNC(=O)c1ccc([N+](=O)[O-])cc1	IL-1B inflam inh -74
CCCCN1C(=O)C(=O)N(CC(=O)Nc2ccc(C(N)=O)cc2)C1=O	none
CCOC(=O)C1CCCN(C(=O)c2cc(-c3ccco3)nc3ccccc23)C1 (stereo not given)	none
O=[N+]([O-])c1ccc(S(=O)Cc2ccccc2)c([N+](=O)[O-])c1 (stereo not given)	ATXN2 expr inh inconclusive, IL-1B inflam inh -101, S2 tox 21µM, D3 antag -102
COc1ccc2cc(C(=O)C3CCCN(C(=O)CCc4cnn(C)c4)C3)ccc2c1 (stereo not given)	IL-1B inflam inh -57
CCOC(=O)c1cnc2ccc(C(=O)OC)cc2c1NCCCN1CCOCC1	IL-1B inflam inh -60
Cc1ccsc1C=C1C(=O)c2ccccc2C1=O	D3 antag -56
O=C(Oc1ccccc1/C=C\C(=O)c1cc2ccccc2o1)c1cccc(F)c1	IL-1B inflam inh -68.0, D3 antag inconclusive
Cc1ccc(-c2c[n+](CC(=O)Nc3c(C)cccc3C)c3n2CCC3)cc1	IL-1B inflam inh -63.6, S2 tox inconclusive
O=C(CSc1ccc(F)cc1)Nc1cccc(S(=O)(=O)N2CCOCC2)c1	IL-1B inflam inh -52.2
COc1ccc(CN2C3CCCC2CC(NC(=O)Nc2ccccc2)C3)cc1 (stereo not given)	D3 antag -63.8
C=CCOc1ccc(C(=O)/C=C2/C(=O)Nc3ccccc32)cc1	IL-1B inflam inh -91.7
COc1ccccc1Cc1c(-c2cccc(Br)c2)nc2ccc(Br)cn12	S2 tox inconclusive (no result: a7 integrin act)
CC1CCCCN1CCCNC(=O)c1ccc(Br)cc1 (stereo not given)	D3 antag -65.0
Cc1ccc(N=C2C(=S)N(c3ccc(C)cc3)C(=N)N2/N=C/c2ccc(Cl)cc2)cc1	IL-1B inflam inh inconclusive, S2 tox inconclusive, D3 antag -51
CCOc1ccc(S(=O)(=O)c2cn(Cc3cc(C)ccc3C)c3ccc(OCC)cc3c2=O)cc1	none (no result: IL-1B inflam inh, D3 antag, a7 integrin act)
CCN(CC)CCNC(=O)c1nn(-c2ccc(Cl)cc2)c2c1CCc1cc(OC)ccc1-2	ATXN2 expr inh inconclusive, IL-1B inflam inh -102.9, S2 tox inconclusive
COC(=O)c1ccccc1NC(=O)CCS(=O)(=O)c1ccc(Br)s1	D3 antag -52.0
Cn1c(=O)cc(SCC(=O)NCCCN2CCN(c3ccccc3F)CC2)c2ccccc21	D3 antag -71.1
Fc1ccc(CNC2CCN(Cc3ccccc3)CC2)cc1	none (no result: ATXN2 expr inh)
O=C(NCCS(=O)(=O)N1CCN(c2cccc(Cl)c2)CC1)c1cc(=O)c2ccccc2o1	S2 tox inconclusive (no result: ATXN2 expr inh)
NC(N)=NN=C(c1ccc(F)cc1)c1ccc(C(F)(F)F)cc1	ATXN2 expr inh inconclusive, IL-1B inflam inh -104 (no result: S2 tox)
O=S(=O)(Cc1ccccc1)N1CCC(N2CCN(c3ccccc3)CC2)CC1	DRD3 agonist 68.5, D3 antag inconclusive
O=C(N/N=C/c1ccc(O)cc1O)/C(=C/c1ccccc1)CCO	ATXN2 expr inh 10µM, S2 tox inconclusive
COc1ccc(O)c(/C=N/n2c(-c3ccco3)csc2=Nc2cccnc2)c1	none
Nc1nc(Nc2ccccc2F)nc(NCc2ccco2)c1[N+](=O)[O-]	a7 integrin act inconclusive
O=[N+]([O-])c1ccc(N/N=C/c2ccc[nH]2)cc1	IL-1B inflam inh -76.8, S2 tox inconclusive, D3 antag inconclusive
Cc1ccc(CN2CC(C(=O)Nc3ccc(S(=O)(=O)N4CCCCC4)cc3)CC2=O)cc1 (stereo not given)	none
